Measurements as given in PubChem BioAssay AID1159580 (chemical genetic matrix, 2015).
The whole screen tested about 5,500 compounds, of which about 2,000 (36%) were called active. About 18% were inconclusive and are not listed. Cut-off read from the data, not from the text of the source: active = normalized growth mostly below about 0.91 (no sharp cut-off); inconclusive = no clear call, values can overlap the other calls; inactive = mostly above about 0.92. Some of the results follow.

Test: chemical genetic growth profiling, strain panel (AID 1159580);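 note: tested at 20 µM; growth read once vehicle control cultures reached saturation at 30 °C; 1 = growth at the plate median or of vehicle wells; lower values mean less growth of the strain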
Details: growth OD
[1] = S. cerevisiae deletion strains, locus YHR030C, strain SLT2, stronger effect = lower value

Measured: normalized growth

COC(=O)c1cc(OC)c(OC)cc1NS(=O)(=O)c1ccc(C)cc1
inactive: S. cerevisiae deletion strains, locus YAL013W, strain DEP1, stronger effect = lower value 1.01 | S. cerevisiae deletion strains, locus YBR229C, strain ROT2, stronger effect = lower value 0.996 | S. cerevisiae deletion strains, locus YDL101C, strain DUN1, stronger effect = lower value 0.994 | S. cerevisiae deletion strains, locus YDR150W, strain NUM1, stronger effect = lower value 0.933 | S. cerevisiae deletion strains, locus YEL061C, strain CIN8, stronger effect = lower value 1.01 | S. cerevisiae deletion strains, locus YGR078C, strain PAC10, stronger effect = lower value 0.989 | [1] 0.959 | S. cerevisiae deletion strains, locus YHR087W, strain rtc3, stronger effect = lower value 1 | S. cerevisiae deletion strains, locus YJR043C, strain POL32, stronger effect = lower value 0.985 | S. cerevisiae deletion strains, locus YJR075W, strain HOC1, stronger effect = lower value 0.991 | S. cerevisiae deletion strains, locus YKL190W, strain CNB1, stronger effect = lower value 1 | S. cerevisiae deletion strains, locus YLR039C, strain RIC1, stronger effect = lower value 0.961 | S. cerevisiae deletion strains, locus YLR058C, strain SHM2 (second series), stronger effect = lower value 1.01 | S. cerevisiae deletion strains, locus YLR085C, strain ARP6, stronger effect = lower value 1.03 | S. cerevisiae deletion strains, locus YLR262C, strain YPT6, stronger effect = lower value 0.891 | S. cerevisiae deletion strains, locus YML094W, strain GIM5, stronger effect = lower value 1.03 | S. cerevisiae deletion strains, locus YMR219W, strain ESC1, stronger effect = lower value 1 | S. cerevisiae deletion strains, locus YMR263W, strain SAP30, stronger effect = lower value 0.971 | S. cerevisiae deletion strains, locus YMR307W, strain GAS1, stronger effect = lower value 0.959 | S. cerevisiae deletion strains, locus YNL153C, strain GIM3, stronger effect = lower value 0.987 | S. cerevisiae deletion strains, locus YNL298W, strain CLA4 (second series), stronger effect = lower value 0.962 | S. cerevisiae deletion strains, locus YNL322C, strain KRE1, stronger effect = lower value 1 | S. cerevisiae deletion strains, locus YNR030W, strain Alg12, stronger effect = lower value 0.996 | S. cerevisiae deletion strains, locus YPL055C, strain LGE1, stronger effect = lower value 0.894 | S. cerevisiae deletion strains, locus YPL241C, strain CIN2, stronger effect = lower value 1.01 | S. cerevisiae deletion strains, locus YPR135W, strain CTF4, stronger effect = lower value 0.93 | S. cerevisiae strains, strain wild type, stronger effect = lower value 0.99

CCC(COC(=O)c1cc(OC)c(OC)c(OC)c1)(c1ccccc1)N(C)C (configuration not stated)
inactive: S. cerevisiae deletion strains, locus YAL021C, strain ccr4, stronger effect = lower value 0.969 | S. cerevisiae deletion strains, locus YAL026C, strain drs2, stronger effect = lower value 0.994 | S. cerevisiae deletion strains, locus YAL030W, strain snc1, stronger effect = lower value 0.985 | S. cerevisiae deletion strains, locus YBL061C, strain skt5, stronger effect = lower value 0.993 | S. cerevisiae deletion strains, locus YBR009C, strain hhf1, stronger effect = lower value 1.01 | S. cerevisiae deletion strains, locus YBR023C, strain chs3, stronger effect = lower value 0.98 | S. cerevisiae deletion strains, locus YBR171W, strain sec66, stronger effect = lower value 0.961 | S. cerevisiae deletion strains, locus YBR231C, strain swc5, stronger effect = lower value 0.985 | S. cerevisiae deletion strains, locus YBR279W, strain paf1, stronger effect = lower value 0.975 | S. cerevisiae deletion strains, locus YCL011C, strain gbp2, stronger effect = lower value 0.969 | S. cerevisiae deletion strains, locus YCL016C, strain dcc1, stronger effect = lower value 0.99 | S. cerevisiae deletion strains, locus YCL061C, strain MRC1, stronger effect = lower value 0.987 | S. cerevisiae deletion strains, locus YCL069W, strain vba3, stronger effect = lower value 0.988 | S. cerevisiae deletion strains, locus YCR088W, strain abp1, stronger effect = lower value 0.979 | S. cerevisiae deletion strains, locus YDL005C, strain med2, stronger effect = lower value 0.977 | S. cerevisiae deletion strains, locus YDL040C, strain nat1, stronger effect = lower value 0.978 | S. cerevisiae deletion strains, locus YDR001C, strain nth1, stronger effect = lower value 0.974 | S. cerevisiae deletion strains, locus YDR069C, strain doa4, stronger effect = lower value 0.992 | S. cerevisiae deletion strains, locus YDR137W, strain rgp1, stronger effect = lower value 0.925 | S. cerevisiae deletion strains, locus YDR159W, strain sac3, stronger effect = lower value 0.986 | S. cerevisiae deletion strains, locus YDR195W, strain ref2 0.984 | S. cerevisiae deletion strains, locus YDR297W, strain sur2, stronger effect = lower value 0.971 | S. cerevisiae deletion strains, locus YDR334W, strain swr1, stronger effect = lower value 0.938 | S. cerevisiae deletion strains, locus YDR335W, strain msn5, stronger effect = lower value 0.969 | S. cerevisiae deletion strains, locus YDR392W, strain spt3, stronger effect = lower value 0.753 | S. cerevisiae deletion strains, locus YEL003W, strain gim4, stronger effect = lower value 0.967 | S. cerevisiae deletion strains, locus YEL037C, strain rad23, stronger effect = lower value 0.983 | S. cerevisiae deletion strains, locus YEL061C, strain CIN8 (second series), stronger effect = lower value 0.985 | S. cerevisiae deletion strains, locus YER015W, strain faa2, stronger effect = lower value 0.986 | S. cerevisiae deletion strains, locus YER016W, strain bim1, stronger effect = lower value 0.983 | S. cerevisiae deletion strains, locus YER111C, strain swi4, stronger effect = lower value 0.983 | S. cerevisiae deletion strains, locus YER155C, strain BEM2 (second series), stronger effect = lower value 0.97 | S. cerevisiae deletion strains, locus YFR010W, strain ubp6, stronger effect = lower value 0.984 | S. cerevisiae deletion strains, locus YGL167C, strain pmr1, stronger effect = lower value 0.976 | S. cerevisiae deletion strains, locus YGL173C, strain kem1, stronger effect = lower value 0.985 | S. cerevisiae deletion strains, locus YGL227W, strain vid30, stronger effect = lower value 0.99 | S. cerevisiae deletion strains, locus YGL240W, strain doc1, stronger effect = lower value 0.972 | S. cerevisiae deletion strains, locus YGL253W, strain hxk2, stronger effect = lower value 0.994 | S. cerevisiae deletion strains, locus YHR013C, strain ard1, stronger effect = lower value 0.937 | S. cerevisiae deletion strains, locus YHR027C, strain rpn1, stronger effect = lower value 0.969 | [1] 0.976 | S. cerevisiae deletion strains, locus YHR079C, strain IRE1, stronger effect = lower value 0.985 | S. cerevisiae deletion strains, locus YHR142W, strain chs7, stronger effect = lower value 0.952 | S. cerevisiae deletion strains, locus YJL092W, strain hpr5, stronger effect = lower value 0.973 | S. cerevisiae deletion strains, locus YJL095W, strain BCK1 (second series), stronger effect = lower value 0.981 | S. cerevisiae deletion strains, locus YJL095W, strain BCK1, stronger effect = lower value 0.98 | S. cerevisiae deletion strains, locus YJL115W, strain asf1, stronger effect = lower value 0.957 | S. cerevisiae deletion strains, locus YJL129C, strain trk1, stronger effect = lower value 0.938 | S. cerevisiae deletion strains, locus YJL154C, strain vps35, stronger effect = lower value 0.979 | S. cerevisiae deletion strains, locus YJL164C, strain tpk1, stronger effect = lower value 0.966 | S. cerevisiae deletion strains, locus YJL166W, strain qcr8, stronger effect = lower value 0.969 | S. cerevisiae deletion strains, locus YJL187C, strain SWE1, stronger effect = lower value 0.988 | S. cerevisiae deletion strains, locus YJR066W, strain TOR1, stronger effect = lower value 0.924 | S. cerevisiae deletion strains, locus YKL160W, strain elf1, stronger effect = lower value 0.959 | S. cerevisiae deletion strains, locus YKR026C, strain gcn3, stronger effect = lower value 0.983 | S. cerevisiae deletion strains, locus YKR091W, strain srl3, stronger effect = lower value 0.976 | S. cerevisiae deletion strains, locus YLL001W, strain dnm1, stronger effect = lower value 0.985 | S. cerevisiae deletion strains, locus YLL026W, stronger effect = lower value 0.975 | S. cerevisiae deletion strains, locus YLL041C, strain sdh2, stronger effect = lower value 0.964 | S. cerevisiae deletion strains, locus YLR027C, strain aat2, stronger effect = lower value 0.974 | S. cerevisiae deletion strains, locus YLR113W, strain HOG1, stronger effect = lower value 0.995 | S. cerevisiae deletion strains, locus YLR221C, strain rsa3, stronger effect = lower value 0.951 | S. cerevisiae deletion strains, locus YLR258W, strain gsy2, stronger effect = lower value 0.991 | S. cerevisiae deletion strains, locus YLR262C, strain YPT6 (second series), stronger effect = lower value 0.933 | S. cerevisiae deletion strains, locus YLR320W, strain mms22, stronger effect = lower value 0.942 | S. cerevisiae deletion strains, locus YLR342W, strain FKS1, stronger effect = lower value 0.983 | S. cerevisiae deletion strains, locus YLR357W, strain rsc2, stronger effect = lower value 0.966 | S. cerevisiae deletion strains, locus YLR370C, strain arc18, stronger effect = lower value 0.997 | S. cerevisiae deletion strains, locus YLR384C, strain iki3, stronger effect = lower value 0.976 | S. cerevisiae deletion strains, locus YML120C, strain ndi1, stronger effect = lower value 0.957 | S. cerevisiae deletion strains, locus YMR058W, strain fet3, stronger effect = lower value 0.979 | S. cerevisiae deletion strains, locus YMR125W, strain sto1, stronger effect = lower value 0.97 | S. cerevisiae deletion strains, locus YMR129W, stronger effect = lower value 0.978 | S. cerevisiae deletion strains, locus YMR205C, strain PFK2, stronger effect = lower value 1.02 | S. cerevisiae deletion strains, locus YMR231W, strain pep5, stronger effect = lower value 0.999 | S. cerevisiae deletion strains, locus YNL071W, strain lat1, stronger effect = lower value 0.921 | S. cerevisiae deletion strains, locus YNL183C, strain NPR1, stronger effect = lower value 0.939 | S. cerevisiae deletion strains, locus YNL209W, strain ssb2, stronger effect = lower value 0.98 | S. cerevisiae deletion strains, locus YNL248C, strain rpa49, stronger effect = lower value 0.945 | S. cerevisiae deletion strains, locus YNL322C, strain KRE1 (second series), stronger effect = lower value 0.972 | S. cerevisiae deletion strains, locus YNR049C, strain mso1, stronger effect = lower value 0.973 | S. cerevisiae deletion strains, locus YOR001W, strain rrp6, stronger effect = lower value 0.913 | S. cerevisiae deletion strains, locus YOR070C, strain gyp1, stronger effect = lower value 0.978 | S. cerevisiae deletion strains, locus YOR080W, strain dia2, stronger effect = lower value 0.977 | S. cerevisiae deletion strains, locus YOR083W, strain WHI5, stronger effect = lower value 0.952 | S. cerevisiae deletion strains, locus YOR106W, strain vam3, stronger effect = lower value 0.957 | S. cerevisiae deletion strains, locus YOR231W, strain MKK1, stronger effect = lower value 0.988 | S. cerevisiae deletion strains, locus YOR265W, strain rbl2, stronger effect = lower value 0.976 | S. cerevisiae deletion strains, locus YOR270C, strain vph1, stronger effect = lower value 0.955 | S. cerevisiae deletion strains, locus YOR290C, strain snf2, stronger effect = lower value 0.925 | S. cerevisiae deletion strains, locus YPL051W, strain arl3, stronger effect = lower value 0.954 | S. cerevisiae deletion strains, locus YPL078C, strain atp4, stronger effect = lower value 0.946 | S. cerevisiae deletion strains, locus YPL106C, strain sse1, stronger effect = lower value 0.941 | S. cerevisiae deletion strains, locus YPL240C, strain hsp82, stronger effect = lower value 0.961 | S. cerevisiae deletion strains, locus YPL256C, strain CLN2, stronger effect = lower value 0.966
